Source: PubChem
RXFP1 agonist: RXFP1 (human) receptor agonism; Potency, µM (top dose mostly 57.5 µM), without a hit: at the top dose activation, hits mostly activators; 370,000 compounds, 0.3% hits; HEK293T-RXFP1 cAMP TR-FRET, 30 min; response scale: percent of porcine relaxin response, buffer zero; Q9HBX9; AID 2676; active = well fitted activation curve with a large enough effect; inconclusive = small, poorly fitted or top-dose-only effect; note: potency is the fitted concentration of half-maximal effect; % is set by controls: 0 for no effect and ±100 for the full control effect; nearly all actives have a fitted effect of over 60% in size
Target sequence (Q9HBX9 whole entry, looked up): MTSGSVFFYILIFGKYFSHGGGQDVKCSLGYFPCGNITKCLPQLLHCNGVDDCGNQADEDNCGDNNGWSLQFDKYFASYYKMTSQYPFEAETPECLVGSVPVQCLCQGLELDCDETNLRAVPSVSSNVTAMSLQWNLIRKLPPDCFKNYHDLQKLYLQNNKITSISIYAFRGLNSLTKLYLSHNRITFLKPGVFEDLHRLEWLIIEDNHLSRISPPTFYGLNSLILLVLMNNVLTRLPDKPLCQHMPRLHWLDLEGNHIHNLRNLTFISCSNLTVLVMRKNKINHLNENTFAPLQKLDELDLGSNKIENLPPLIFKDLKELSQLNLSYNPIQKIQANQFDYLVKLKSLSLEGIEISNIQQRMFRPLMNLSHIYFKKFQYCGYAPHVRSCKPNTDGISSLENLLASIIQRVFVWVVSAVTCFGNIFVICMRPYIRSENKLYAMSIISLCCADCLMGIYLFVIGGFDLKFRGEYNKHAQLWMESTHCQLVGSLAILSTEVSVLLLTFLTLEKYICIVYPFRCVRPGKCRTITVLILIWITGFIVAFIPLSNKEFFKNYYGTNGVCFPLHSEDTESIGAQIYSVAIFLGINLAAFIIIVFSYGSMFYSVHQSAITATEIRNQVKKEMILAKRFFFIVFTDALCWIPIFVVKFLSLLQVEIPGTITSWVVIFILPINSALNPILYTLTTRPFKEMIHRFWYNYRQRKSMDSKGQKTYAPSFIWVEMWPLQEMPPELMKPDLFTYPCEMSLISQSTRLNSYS
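HEK293T cells stably expressing RXFP1 were pretreated with the PDE4 inhibitor Ro 20174, exposed to compounds for 30 min at 37C, lysed, and cAMP was read by TR-FRET. Data normalized to buffer (basal) and 29 nM porcine relaxin (100%).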
ClpP mod: qHTS Assay for Activators of ClpP; ATP-dependent Clp protease proteolytic subunit (Bacillus subtilis (strain 168)), P80244; purified B. subtilis ClpP, FRET peptide cleavage, 20 min; Potency, µM (top dose mostly 57.5 µM), for the others: top-dose activity change, negative = active; 340,000 compounds, 1.9% hits; active = well fitted falling curve with a large enough effect; inconclusive = small, poorly fitted or top-dose-only effect; inactive = no such curve, though single readings can be large or run the other way; note: potency is the fitted concentration of half-maximal effect; the source files actives as falling curves though it sought activators and does not explain the sign; nearly all actives have a fitted effect of over 65% in size
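ClpP 10 microg/mL final, pH 8 Tris/KCl buffer with BSA, glycerol, Tween-20; compound pinned in; FRET-FV substrate; RT 20 min; Ex320/Em430; ΔFRET vs ADEP 5.8 microM, DMSO, no enzyme.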
RXFP1 antag: antagonists of human relaxin receptor RXFP1 | Q9HBX9 | HEK293-RXFP1, relaxin-stimulated cAMP HTRF, 30 min; stronger effect = lower value | activity change, negative = inhibition, % at 57.5 µM | 350,000 compounds, 0.59% hits | AID 1259400;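 active = activity change of -60% or lower, but not beyond a set lower limit; inconclusive = change between -60% and -40%, or beyond the set limit; inactive = change above -40%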; note: % is set by controls: 0 for no effect and ±100 for the full control effect
gsp agonist: activates gsp, the McCune-Albright syndrome mutation; gsp mutant cells, cAMP HTRF, 30 min; 340,000 compounds, 0.13% hits; Potency, µM (titrated, usually from 76.9 µM), for inactives: top-dose activation (cAMP increase), actives largely listed as activators; AID 624287; active = well fitted activation curve with a large enough effect; inconclusive = small, poorly fitted or top-dose-only effect, or another doubt; inactive = no such curve, though single readings can be large or run the other way; cell line not stated here;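 note: phosphodiesterase inhibitor Ro 20-1724 added with compounds to block cAMP breakdown; potency is the fitted concentration of half-maximal effect; nearly all actives have a fitted effect of over 60% in size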
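Cells stably selected in G418 were plated at 2000/well, grown 16-24 hr, then given compounds in DMSO with the PDE inhibitor […] (300 uM solution added) for 30 min at 37C; cAMP was read by HTRF.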
gsp antag: antagonizes gsp, the McCune-Albright syndrome mutation. gsp-mutant cells, cAMP HTRF, 30 min. Potency, µM (doses to about 76.9 µM), for the others: at the highest dose activity change, negative = inhibition, actives largely listed as inhibitors. 340,000 compounds, 0.4% hits. AID 624288; calls by dose curve; cell line not stated here;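 note: intracellular cAMP measured with PDE inhibitor Ro 20-1724 present during compound exposure; potency is the fitted concentration of half-maximal effect; % is set by controls: 0 for no effect and ±100 for the full control effect; nearly all actives have a fitted effect of over 65% in size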
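HTRF cAMP measurement after 30 min RT detection following 30 min, 37C compound treatment alongside […] (added as 300 uM solution) in G418-selected cells seeded at 2000/well and grown 16–24 h.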
pAkt inh: Akt phosphorylation inhibition. activity change, % for hits at 50 µM. Neuro2A IGF-stimulated pAkt S473 HTRF, 20 min; stronger effect = lower value. 360,000 compounds, 0.32% hits; in the data active = activity change below about -80%; inconclusive = mostly about -51% to -80%; note: % is set by controls: 0 for no effect and ±100 for the full control effect
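Neuro2A cells (4,500/well, DMEM with 0.5% FBS) were treated with compound at a single 50 µM final concentration, stimulated with 6 nM IGF for 20 min at 37 °C, and lysed. Phospho-Akt Ser473 was read by HTRF as 665/615 ratio ×10^4.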
* hit, by the source's call; i = inactive; ? = inconclusive; . = no result shown; [ ] = dose if it differs, or a comment. Sampled rows, rich in hits. Any-hit rate of the full collection: about 2.7%.

SMILES | RXFP1 agonist | ClpP mod | RXFP1 antag | gsp agonist | gsp antag | pAkt inh
O=C(O)CCC(=O)Nc1ccccc1C(=O)Nc1ccccc1 | -1% | 4% | -4 | -26% | 8% | i
Cc1nc2ccc(NC(=O)N3CCSCC3)cc2nc1C | 4% | 25µM* | 1 | 10% | -7% | i
Cc1cnc(-c2nnc(N(C)C(=O)C3CCOC3)s2)cn1 (configuration not stated) | 1% | 28µM* | 1 | -24% | 19% | i
OC(c1ccccc1)(c1nc(/C=C/c2ccc(C(F)(F)F)cc2)cs1)C(F)(F)F (configuration not stated) | . | ? | . | . | . | i
O=C(CCSc1nc(-c2ccc3c(c2)OCO3)cc(C(F)(F)F)n1)NCc1ccccc1 | 4% | -3% | 11 | 5% | 1% | i
CS(=O)(=O)Nc1ccc(C2=NN(C(=O)c3ccco3)C(c3cccc(F)c3)C2)cc1 (configuration not stated) | 0% | . | -6 | -23% | ? | i
O=c1oc2ccccc2cc1-c1csc(NN=C2CCCC2)n1 | 2% | -12% | -2 | -21% | -28% | i
COc1ccccc1-c1nnc(SC(C(=O)c2c[nH]c3ccccc23)c2ccccc2)n1C (configuration not stated) | 0% | 2% | 2 | 5% | 35µM* | i
CCOC(=O)COc1c(OC)cc(Cl)cc1C1Nc2ccccc2C(=O)N1c1ccccc1 (configuration not stated) | 3% | 28µM* | 8 | -53% | -1% | i
COc1ccc(-c2nc(CS(=O)CC(=O)NCc3ccc4c(c3)OCO4)c(C)o2)cc1OC (configuration not stated) | 0% | 3% | 5 | 2% | -1% | i
O=c1c(-c2ccc(Cl)cc2)coc2c(CN3CCOCC3)c(O)ccc12 | 0% | 28µM* | 8 | -24% | -7% | i
COc1cccc(NC(=O)CSc2nccn2Cc2ccc3c(c2)OCO3)c1 | -4% | 0% | 8 | . | . | .
CSc1nc2ccccc2n1Cc1cccc(F)c1 | 3% | -18% | -9 | 2% | 7% | i
COC(=O)c1ccccc1NC(=O)C1CC=CCC1C(=O)O (configuration not stated) | 0% | 22µM* | 2 | 2% | -4% | i
Cc1cc(CNCCN(C)C)c(C)n1-c1cc(S(=O)(=O)N2CCOCC2)ccc1N1CCCC1 | . | -24% | -4 | -5% | -1% | i
CCC(CC)(CC(=O)Nc1cccc(/C=C/c2nc(C3CCC3)cs2)c1)C(=O)O | . | . | -15 | . | . | .
CCOC(=O)c1c(Oc2ccc(C(=O)OC)cc2)nnc(-c2ccccc2)c1-c1ccccc1 | 1% | -1% | -13 | . | . | .
COc1cc(OC)cc(C2=NC3(CCC(C)CC3)NC2=S)c1 (configuration not stated) | 1% | . | -108* | -17%[15.4 µM] | -11% | i
COCCCNC(=O)CCC(=O)N1Cc2ccccc2Oc2ncccc21 | 1% | -2% | -8 | . | . | .
Cc1ccc(CSc2nc3ccc(NC(=O)COc4ccccc4)cc3s2)cc1 | 6% | -1% | . | . | . | .
Cc1ccc(S(=O)(=O)c2cn(Cc3ccc(F)cc3)c3cc(N4CCCC4)c(F)cc3c2=O)cc1 | 2% | -5% | -9 | . | . | .
Cc1ccc(Cl)cc1NC(=O)c1ccc(NC(=O)N2CCSc3ncccc32)cc1 | 0% | 32µM* | -6 | . | . | .
COc1ccc(S(=O)(=O)N(CC(=O)Nc2cccnc2)c2ccc(Cl)cc2)cc1 | 4% | -1% | . | . | . | .
CCCn1c(SCCc2ccccc2)nc2c1c(=O)[nH]c(=O)n2C | 1% | 3% | 8 | 0% | -2% | i
N#Cc1ccc(-c2ccc3c(c2)OCO3)nc1SCC(=O)OCc1ccccc1 | 10% | 2.5µM* | -14 | 24% | 3% | i
SMILES | RXFP1 agonist | ClpP mod | RXFP1 antag | gsp agonist | gsp antag | pAkt inh
Oc1ccccc1-c1nc(N2CCCC2)c2ccccc2n1 | -1% | 0% | -15 | ? | -11% | -145%*
COc1ccc(Cl)cc1-n1nnc(-c2nsc(NC(=O)c3ccccc3Cl)n2)c1C | 0% | -1% | . | . | . | .
COc1ccc(NC(=O)NN(C(=O)c2ccccc2)C(C)(C)C)cc1 | 0% | 25µM* | . | 10% | 18% | i
O=C(Nc1ccccc1)OC[C@@H]1C=CS(=O)(=O)N1Cc1ccc(Br)cc1 | . | 0% | . | . | . | i
C[C@@H](O[C@H]1OCCN(Cc2n[nH]c(=O)[nH]2)[C@H]1c1ccc(F)cc1)c1cc(C(F)(F)F)cc(C(F)(F)F)c1 | . | . | -60* | . | . | .
O=C(c1ccc(Cn2cc(Cl)cn2)o1)N1CCN(Cc2ccc3c(c2)OCO3)CC1 | -1% | -2% | 8 | 19% | 1% | -111%*
COc1cc(/C=C/C(=O)O)cc(S(=O)(=O)NCCCO)c1OC | -2% | 28µM* | 5 | -10% | 1% | i
C[C@H](Cc1ccccc1)Nc1ncnc2c1ncn2[C@@H]1O[C@H](CO)[C@@H](O)[C@H]1O | 11µM* | 3% | . | . | -7% | i
COc1cc2c(cc1OC)C(c1cc3cc4c(cc3[nH]c1=O)OCO4)N(C(=O)C1CC1)CC2 (configuration not stated) | 2% | 25µM* | -15 | -88% | 12% | i
COc1cccc(Nc2nnc(SCc3nc4ccccc4s3)s2)c1 | 3% | -3% | 2 | -2%[15.4 µM] | -9% | i
O=C(Cc1ccccc1)Nc1cccc(N2C(=O)C=CC2=O)c1 | 3% | 14µM* | -119* | 17% | 9% | i
CCc1nnc(NC(=O)c2cc(=O)c3cc(C)c(C)cc3o2)s1 | 0% | 0% | -10 | . | . | .
Cc1cc(C)n2c(Br)c(CSc3nc4ccccc4o3)nc2n1 | 4% | 28µM* | -12 | 2% | 15% | i
CCOC(=O)COc1ccccc1/C=N\NC(=O)c1cc2c(ccc3ccccc32)o1 | -5% | 28µM* | -8 | 0%[15.4 µM] | -17% | i
C[C@H]1CN([C@@H](C)CO)C(=O)CCCn2cc(nn2)CO[C@@H]1CN(C)C(=O)Nc1ccc(C(F)(F)F)cc1 | . | 1% | -8 | -33% | . | i
CCOC(=O)C1=C(C)OC(N)=C(C#N)C1c1cc2cc(C)ccc2nc1N1CCCCC1 (configuration not stated) | 9% | 28µM* | 12 | ? | -9% | i
CN(C)c1oc(-c2ccccc2Cl)nc1C#N | 4% | 14µM* | -7 | ? | -7% | i
Cc1c(C(=O)NCc2ccc3c(c2)OCCO3)sc(=O)n1Cc1ccc(S(=O)(=O)N(C)C)cc1 | . | -1% | . | . | . | i
